The values below come from PubChem BioAssay AID434959 (Broad Institute, 2010).

The structures appear in SMILES notation. About 110 (0.37%) of roughly 30,000 compounds were called active. The sample as a whole holds a higher share of actives than the screen did. A number with no mark means an inactive call.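 Rule for the calls: active = delta delta Cp rounded down to an integer at or above 3, about 3 SD of DMSO wells; inactive = the rest.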

The assay can be described thus: inhibitors of YB-1 gene expression, primary screen, cell-based, fluorescence (AID 434959).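 Note: higher means less YB-1 transcript or more CDIP transcript relative to DMSO.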 Conditions: U2OS, qRT-PCR YB-1 vs CDIP delta delta Cp, 16 h; stronger effect = higher value; zero = DMSO, each unit about twofold.
On to `COc1ccc(NC(=O)Nc2ccc3c(c2)CC(=O)N([C@@H](C)CO)C[C@@H](C)[C@@H](CN(C)Cc2ccc(Cl)c(Cl)c2)O3)cc1`, for which the delta Cp (YB-1 minus CDIP) was 0.191. Turning to `O=C(CCCCCCC(=O)Nc1ccccc1O)N/N=C/c1ccc2c(c1)Cc1ccccc1-2`, the delta Cp (YB-1 minus CDIP) is 0.456. The figure for `CC(C)S(=O)(=O)NCC1CCN(Cc2cccc(OCCO)c2)CC1` is 0.112; for `COc1cc(/C(C)=C/C(C)=C\C(=O)O)oc(=O)c1C` it is -0.492; for `CCOC(=O)c1cc(=O)c2ccc(OCc3ccccc3)cc2o1` it is 0.522. With `C[C@@H]1CN([C@H](C)CO)C(=O)c2cccc(NC(=O)Nc3ccc4c(c3)OCO4)c2O[C@@H]1CN(C)Cc1ccccc1`, the delta Cp (YB-1 minus CDIP) is -0.407. For `COc1cccc(-c2cnc3c(c2)C(=O)N([C@H](C)CO)C[C@H](C)[C@H](CN(C)S(=O)(=O)c2cccc(F)c2)O3)c1` the value was -0.156; for `COc1ccc(C#Cc2ccc3c(c2)[C@]2(C(=O)N3)[C@H](c3ccccc3OCCO)N3[C@H](c4ccccc4)[C@H](c4ccccc4)OC(=O)[C@H]3[C@@H]2C(=O)N2CCCCCCC2)cc1`, 0.00142; for `CC1(C)CC[C@]2(C(=O)O[C@@H]3O[C@H](CO)[C@@H](O)[C@H](O)[C@H]3O)CC[C@]3(C)C(=CCC4[C@@]5(C)CC[C@H](O[C@@H]6O[C@H](C(=O)O)[C@@H](O[C@@H]7OC[C@H](O)[C@H](O)[C@H]7O)[C@H](O)[C@H]6O)C(C)(C)C5CC[C@]43C)C2C1` (stereo partly specified), 0.0826. The figure for `O=C(CCCCC(=O)N/N=C/c1ccc(C(F)(F)F)cc1)NO` is 0.349. For `COc1ccc(S(=O)(=O)Nc2ccc3c(c2)CC(=O)N([C@H](C)CO)C[C@@H](C)[C@@H](CN(C)S(=O)(=O)c2ccc(F)cc2)O3)cc1` the value was 0.215. `C[C@H]1CN([C@@H](C)CO)C(=O)c2cc(NC(=O)CCC(F)(F)F)ccc2O[C@H]1CN(C)Cc1ccc(C(=O)O)cc1`: the delta Cp (YB-1 minus CDIP) was -0.0494. On to `Cc1noc(C)c1NC(=O)Nc1ccc2c(c1)CC(=O)N([C@H](C)CO)C[C@@H](C)[C@@H](CN(C)Cc1ccncc1)O2`, for which the delta Cp (YB-1 minus CDIP) was -0.309. Consider `O=C(O)CCCCCCC(=O)NN=C1CCCCCC1`, for which the delta Cp (YB-1 minus CDIP) was -0.0992. On to `COc1ccc(CN(C)C[C@H]2Oc3c(NS(=O)(=O)c4ccccc4)cccc3C(=O)N([C@H](C)CO)C[C@@H]2C)cc1`, for which the delta Cp (YB-1 minus CDIP) is 0.263. In the case of `CC(C)NC(=O)N(C)C[C@H]1Oc2ccc(NC(=O)CCCCCC(=O)Nc3ccccc3N)cc2CC(=O)N([C@@H](C)CO)C[C@H]1C`, the delta Cp (YB-1 minus CDIP) was 0.0201. In the case of `C[C@@H]1CN([C@H](C)CO)C(=O)c2cccc(NC(=O)C3CCCCC3)c2O[C@@H]1CN(C)C(=O)NC1CCCCC1`, the delta Cp (YB-1 minus CDIP) was 0.413. For `C[C@@H]1CN([C@H](C)CO)C(=O)c2cccc(NC(=O)CCCCCC(=O)Nc3ccccc3N)c2O[C@@H]1CN(C)C(=O)Nc1ccccc1` the value was 0.438; for `Cc1noc(C)c1S(=O)(=O)N(C)C[C@H]1OCCCC[C@@H](C)Oc2ccc(NC(=O)C3CCCCC3)cc2C(=O)N([C@H](C)CO)C[C@@H]1C`, 0.386. For `COc1ccc(CN(C)C[C@H]2Oc3c(NC(=O)C4CC4)cccc3C(=O)N([C@@H](C)CO)C[C@H]2C)cc1` the value was -0.0719; for `C[C@H]1CN([C@@H](C)CO)C(=O)Cc2cc(NS(C)(=O)=O)ccc2O[C@@H]1CN(C)S(=O)(=O)c1ccc(Cl)cc1`, 0.259. As to `C[C@H]1CN([C@@H](C)CO)C(=O)c2cc(NC(=O)C3CCCCC3)ccc2O[C@H]1CN(C)S(=O)(=O)c1cn(C)cn1`, the delta Cp (YB-1 minus CDIP) was -0.0642. In the case of `C[C@@H]1CN([C@H](C)CO)C(=O)CCCn2cc(nn2)CO[C@H]1CN(C)S(=O)(=O)c1ccc(Oc2ccccc2)nc1`, the delta Cp (YB-1 minus CDIP) is -0.176. With `C[C@H](CO)N1C[C@H](C)[C@H](CN(C)S(=O)(=O)c2ccccc2)Oc2c(NC(=O)CCCCCC(=O)Nc3ccccc3N)cccc2C1=O`, the delta Cp (YB-1 minus CDIP) is 0.187. In the case of `C=CC(C)(O)CCC1(C)C2=C(C(OC(C)=O)C(OC(C)=O)C1C)C(C)(C)CCC2` (stereo unspecified), the delta Cp (YB-1 minus CDIP) is -0.399. The figure for `Cc1ncc(CO)c(/C=N/NC(=O)c2ccc(C(=O)NO)cc2)c1O` is 0.181; for `CNC[C@@H]1Oc2ncc(-c3ccc(F)cc3)cc2C(=O)N([C@H](C)CO)C[C@@H]1C` it is -0.148. Regarding `CN1C(=O)C(Cc2ccccc2)(Cc2ccccc2)c2ccccc21`, the delta Cp (YB-1 minus CDIP) was -0.307. In the case of `COc1cc([C@H](Cc2ccccc2)NC(C)=O)oc(=O)c1`, the delta Cp (YB-1 minus CDIP) is 7.24 (active). Take `COc1ccc(NC(=O)N(C)C[C@@H]2Oc3c(NC(=O)c4ccc(-c5nccs5)cc4)cccc3C(=O)N([C@H](C)CO)C[C@@H]2C)cc1`: the delta Cp (YB-1 minus CDIP) is -0.282. Consider `Cc1ccc(S(=O)(=O)Nc2cccc3c2O[C@@H](CN(C)S(=O)(=O)c2cccs2)[C@@H](C)CN([C@@H](C)CO)C3=O)cc1`, for which the delta Cp (YB-1 minus CDIP) is -0.365. On to `O=C(N/N=C/c1ccc([N+](=O)[O-])s1)c1ccccc1O`, for which the delta Cp (YB-1 minus CDIP) is 0.165. For the compound `Cc1ccc(CN(C)C[C@@H]2OCc3cnnn3CCCC(=O)N([C@@H](C)CO)C[C@H]2C)cc1`, the delta Cp (YB-1 minus CDIP) is -0.0292. On to `C[C@@H]1CN([C@@H](C)CO)C(=O)c2cc(NC(=O)c3ccncc3)ccc2O[C@H]1CN(C)S(=O)(=O)c1ccc(Cl)cc1`, for which the delta Cp (YB-1 minus CDIP) is -0.0147. Turning to `C[C@@H]1CCCCO[C@H](CN(C)C(=O)Nc2cccc3ccccc23)[C@@H](C)CN([C@H](C)CO)C(=O)c2cc(NC(=O)Nc3ccc4c(c3)OCO4)ccc2O1`, the delta Cp (YB-1 minus CDIP) is 0.427. With `C[C@@H]1CN([C@H](C)CO)C(=O)CCCn2cc(nn2)CO[C@@H]1CN(C)C(=O)Nc1ccc(-c2cccs2)cc1`, the delta Cp (YB-1 minus CDIP) was -0.273.

Consider `Oc1ccc2c(c1)OCC1c3cc4c(cc3OC21)OCO4` (stereo unspecified), for which the delta Cp (YB-1 minus CDIP) is 0.271.

Take `C[C@H](CO)N1C[C@H](C)[C@@H](CN(C)Cc2ccc(Oc3ccccc3)cc2)OCc2cn(nn2)CCCC1=O`: the delta Cp (YB-1 minus CDIP) is -0.14. On to `CC(C)CSc1nnc(CSCc2nc(-c3ccc(Cl)cc3)cs2)n1C`, for which the delta Cp (YB-1 minus CDIP) was 0.176. The figure for `C[C@H]1CN([C@@H](C)CO)C(=O)c2cccc(NS(=O)(=O)c3ccc(Cl)cc3)c2O[C@H]1CN(C)Cc1ccc2c(c1)OCO2` is 0.321; for `C[C@@H]1CN([C@@H](C)CO)C(=O)c2cccc(NC(=O)Nc3ccc4c(c3)OCO4)c2O[C@H]1CN(C)C(=O)Nc1cccc2ccccc12` it is 0.0736.

As for `Cc1ccc(S(=O)(=O)N(C)C[C@@H]2OCCCC[C@@H](C)Oc3ccc(NS(=O)(=O)c4ccccc4)cc3C(=O)N([C@H](C)CO)C[C@@H]2C)cc1`, the delta Cp (YB-1 minus CDIP) was -0.0955. Regarding `C[C@@H]1CCCCO[C@@H](CN(C)S(=O)(=O)c2cccs2)[C@@H](C)CN([C@H](C)CO)C(=O)c2cc(NC(=O)Nc3ccc(F)cc3)ccc2O1`, the delta Cp (YB-1 minus CDIP) was -0.356. The figure for `C[C@@H]1CN([C@@H](C)CO)C(=O)c2cccc(NC(=O)Nc3cccc4ccccc34)c2O[C@@H]1CN(C)CC1CC1` is 0.192. For `O=C(N/N=C/[C@H](O)[C@@H](O)[C@H](O)[C@H](O)CO)c1ccccc1O` the value was 0.111. Regarding `CC1(C)CC(=O)c2ccc(O)cc2O1`, the delta Cp (YB-1 minus CDIP) was 1.96. For the compound `O=C(O)CCCCCC(=O)N/N=C/c1ccco1`, the delta Cp (YB-1 minus CDIP) was 0.15. Take `C[C@@H]1CCCCO[C@H](CN(C)C(=O)NC2CCCCC2)[C@@H](C)CN([C@H](C)CO)C(=O)c2cc(NS(C)(=O)=O)ccc2O1`: the delta Cp (YB-1 minus CDIP) is 0.322. With `C[C@@H]1CN([C@@H](C)CO)C(=O)Cc2cc(NC(=O)Nc3ccccc3)ccc2O[C@@H]1CN(C)S(=O)(=O)c1ccc(F)cc1`, the delta Cp (YB-1 minus CDIP) is -0.00869.

Consider `C[C@@H]1CN([C@H](C)CO)C(=O)CCCn2cc(nn2)CO[C@@H]1CN(C)Cc1ccccc1C(=O)O`, for which the delta Cp (YB-1 minus CDIP) was -0.246. As to `Nn1c(C(=O)N2CCCC2)nc2ccccc2c1=O`, the delta Cp (YB-1 minus CDIP) is 0.192.
